Only some compounds are listed: those with a hit (about 10% of all), similar ones and a draw of the others.
CtBP-E1A inh: inhibitors of CtBP/E1A interaction | AlphaScreen GST-E1A/His-CtBP binding, 1536-well; hits give low values | activity change, % (no concentration beside the values) | 340,000 tested, 0.49% active | AID 651724; in the data active = activity change below about -65%; inconclusive = mostly about -30% to -63%
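Protein mix (5X: 125 nM each GST-E1A, His-CtBP) was incubated with pinned compound 2 h at 37 deg C in dark, in 50 mM Tris pH 8.0 buffer with 300 mM NaCl. Glutathione donor and nickel acceptor beads followed; AlphaScreen signal read after 1 h.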
Six1-Eya2 inh: inhibitors of human Six1/Eya2 interaction; AID 651725; AlphaScreen GST-Six1/His-Eya2 binding, biochemical; hits give low values; Q15475+O00167; 360,000 tested, 0.56% active; activity change, % (concentration not given with the values); in the data active = activity change below about -65%; inconclusive = mostly about -30% to -63%
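Homogeneous AlphaScreen proximity assay pairing GST-Six1 with His-tagged Eya2 (added as 5X mix: 250 nM and 500 nM) in 50 mM Tris pH 8.0, 300 mM NaCl, 1 mM TCEP. Glutathione donor and nickel acceptor beads; 1 h, 37 °C, dark.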
BAZ2B inh: inhibitors of human BAZ2B bromodomain; Q9UIF8; AlphaScreen BAZ2B-H3K14Ac peptide displacement; Potency, µM (titrated, usually from 114 µM), actives largely listed as inhibitors; 360,000 tested, 4.4% active; note: nearly all actives have a fitted effect of over 60% in size
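BAZ2B 50 nM plus b-H3(5-23)K14Ac 50 nM, PBS pH 7.4/0.01% Tween-20, 30 min RT; compound added (max 110 uM), 30 min RT; streptavidin donor/Ni-chelate acceptor beads 10 ug/mL final, 20 min dark; AlphaScreen read.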
HP1b chromo inh: blocks HP1-beta chromodomain binding to methylated histone tails. 390,000 tested, 0.56% active. Potency, µM (doses to about 114 µM), most hits filed as inhibitors. AID 540317. P83916. AlphaScreen HP1-beta / biotin-H3K9me3 peptide binding; note: nearly all actives have a fitted effect of over 70% in size
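Compound inhibition of the preformed complex between 50 nM HP1-beta and 50 nM biotinylated H3K9me3 peptide was read by AlphaScreen. Buffer was PBS pH 7.4 with 0.01% Tween-20. Incubations ran 30 min at room temperature, with 10 ug/mL donor/acceptor beads.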
JMJD2A Tudor inh: JMJD2A Tudor domain (human) inhibition. O75164. AlphaScreen JMJD2A-Tudor / H3K4me3 peptide binding. Potency, µM (doses to about 114 µM), actives largely listed as inhibitors. 390,000 tested, 4.4% active. AID 504339; note: nearly all actives have a fitted effect of over 50% in size
G9a block: blocks human histone lysine methyltransferase G9a; G9a H3K9 monomethylation, AlphaScreen, 2 h; AID 504332; Q96KQ7; Potency, µM (doses to about 102 µM), actives largely listed as inhibitors; 350,000 tested, 8.8% active; note: nearly all actives have a fitted effect of over 75% in size
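Signal arises when biotinylated H3K9 peptide, once monomethylated, bridges streptavidin donor and antibody-captured acceptor beads. Enzyme at 20 nM was preincubated 15 min with test compounds; peptide 500 nM and SAM 20 uM then reacted for 2 h.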
Each line names hits and unclear results; the compound was inactive in the other large screens; ! = not confirmed by another sample. Unless noted, calls come from the whole dose curve; as a rule, active = well fitted inhibition curve with a large enough effect; inconclusive = small, poorly fitted or top-dose-only effect; inactive = no such curve, though single readings can be large or run the other way.

O=C(NCCN1CCOCC1)c1ccc(NS(=O)(=O)c2cccc([N+](=O)[O-])c2)cc1	G9a block 50µM
N[C@@H](Cc1cnc[nH]1)C(=O)O	G9a block 5.97µM! (no result: CtBP-E1A inh, Six1-Eya2 inh, BAZ2B inh, HP1b chromo inh, JMJD2A Tudor inh)
CCc1ccccc1Nc1cc(C(=O)NCc2ccc(C)cc2)c2ccccc2n1	none (no result: CtBP-E1A inh, Six1-Eya2 inh, BAZ2B inh)
Nc1ccc(C(=O)Nc2ccc3c(O)cc(S(=O)(=O)O)cc3c2)cc1	CtBP-E1A inh inconclusive, Six1-Eya2 inh inconclusive, JMJD2A Tudor inh 56µM (no result: BAZ2B inh, G9a block)
O=C1CN(C(=O)N[C@@H](Cc2ccccc2)C(=O)N[C@@H](C(=O)O)c2ccccc2)c2ccccc2N1	JMJD2A Tudor inh 31.6µM
Cc1nn(S(=O)(=O)c2ccc(C(C)C)cc2)c(C)c1S(=O)(=O)N1CCOCC1	BAZ2B inh inconclusive, JMJD2A Tudor inh 79µM, G9a block 35µM
COc1ccc(Cn2c(=O)[nH]c3cc(C(=O)Nc4ccc(N5CCN(C)CC5)cc4)ccc32)cc1	BAZ2B inh inconclusive, JMJD2A Tudor inh inconclusive, G9a block 44.7µM
COc1ccc(Cc2c(C(C)(C)C)nc3c(C)cc(Br)cn23)c(C)c1	none (no result: BAZ2B inh, HP1b chromo inh, JMJD2A Tudor inh, G9a block)
COc1ccc(-c2nc(-n3c(C)c(C(C)=O)c(C(C)=O)c3C)sc2C)cc1	BAZ2B inh inconclusive, JMJD2A Tudor inh inconclusive, G9a block inconclusive
COc1ccccc1-n1cnnc1SCC(=O)Nc1ncc(Cl)cc1Cl	JMJD2A Tudor inh 50µM
Cc1cc(=O)[nH]c(N/N=C/c2c(O)n(-c3ccccc3)c(=O)c3ccccc23)n1	CtBP-E1A inh inconclusive, Six1-Eya2 inh -87, BAZ2B inh 40µM, JMJD2A Tudor inh inconclusive, G9a block inconclusive
CN(C)CCN(C(=O)CCS(=O)(=O)c1ccccc1)c1nc2c(F)cccc2s1	G9a block 28µM
CCOc1cc(/C=N/NC(=O)CNc2cccc(C)c2)ccc1OC(=O)c1ccccc1	BAZ2B inh inconclusive, JMJD2A Tudor inh inconclusive
CCc1ccc(-n2nc(CO)c(C(=O)NCc3cccs3)n2)cc1	none (no result: CtBP-E1A inh, Six1-Eya2 inh)
Cc1ccc(N2CCN(/N=C/C=C/c3ccccc3)CC2)cc1	none
COc1cc(OC)cc(C(=O)N2CCN(C3CCC(C)CC3)CC2)c1 (stereo not given)	HP1b chromo inh inconclusive, JMJD2A Tudor inh 56.2µM (no result: BAZ2B inh, G9a block)
Cc1cccc(C(=O)Nc2cc(-c3ccccc3F)nn2-c2ccccc2)c1	none (no result: CtBP-E1A inh, Six1-Eya2 inh)
NC(=O)c1sc2nc3c(cc2c1N)CCCCCC3	G9a block 50µM
COc1ccc(N2CCN(S(=O)(=O)/C=C/c3ccccc3)CC2)cc1	none
CC(C)(C)c1ccc(Oc2ccc(NC(=O)c3ccccc3C(=O)O)cn2)cc1	G9a block 56.2µM (no result: CtBP-E1A inh)
O=C(O)/C=C/C(=O)Nc1ccc(NC(=O)c2ccccc2)c(Cl)c1	G9a block 50µM
CCCCC(=O)Nc1cccn2ncnc12	none
CC1CCC(C(C)C)C(OC(=O)C2=C3c4ccccc4S(=O)(=O)N3CC2)C1 (stereo not given)	G9a block 25.1µM
Cc1ccc(C2C=C(c3ccc(F)cc3)Nc3nc(CCCO)nn32)cc1 (stereo not given)	none (no result: CtBP-E1A inh, Six1-Eya2 inh)
CCC1(CC(C)C)SC(N)=NC1=O (stereo not given)	none (no result: BAZ2B inh, G9a block)
O=C(NC(=S)NCCO)c1sc2ccccc2c1Cl	BAZ2B inh inconclusive, G9a block 25µM
O=C(N/N=C/c1cc(Cl)cc([N+](=O)[O-])c1O)c1cc(-c2ccccn2)nc2ccccc12	BAZ2B inh inconclusive, HP1b chromo inh inconclusive, JMJD2A Tudor inh 45µM
Cc1ccc(CNC(=O)NC2COc3ccccc3C2)cc1 (stereo not given)	none (no result: CtBP-E1A inh, Six1-Eya2 inh)
O=C(c1ccccc1F)N1CCN(C(=O)C2CC2)CC1	none
COc1ccc(C(O)Cn2ccsc2=NC(C)=O)cc1 (stereo not given)	G9a block 50µM
CSc1ccc(C2C(C(=O)c3ccco3)=C(O)C(=O)N2c2nnc(SC)s2)cc1 (stereo not given)	BAZ2B inh inconclusive, JMJD2A Tudor inh 7.08µM, G9a block inconclusive
COc1cccc(-c2csc(Nc3ccc(Oc4ccccc4)cc3)n2)c1	none (no result: BAZ2B inh, HP1b chromo inh, JMJD2A Tudor inh, G9a block)
COc1ccc(-c2nn3c(-c4ccco4)nnc3s2)cc1OC	CtBP-E1A inh -86, Six1-Eya2 inh -78

Compound activity (PubChem)
